Laboratory results from paper PMC7862700, “An all-to-all approach to the identification of sequence-specific readers for epigenetic DNA modifications on cytosine”.

How the values were obtained:
Assay in all cases: DAPPL (digital affinity profiling via proximity ligation, sequencing); 10 mM Tris-HCl pH 7.5, 50 mM NaCl, 1 mM DTT, 4% glycerol, room temperature, 30 min; GST-TFs on glutathione beads, 16-mer random dsDNA library, 0.1% formaldehyde crosslink after washing; high values mean tight binding
[1] = target: T1, FEV (Homo sapiens, UniProt Q99581 1-238); settings: protein: recombinant; tags: N-terminal GST; dsDNA, one strand shown
T1 sequence: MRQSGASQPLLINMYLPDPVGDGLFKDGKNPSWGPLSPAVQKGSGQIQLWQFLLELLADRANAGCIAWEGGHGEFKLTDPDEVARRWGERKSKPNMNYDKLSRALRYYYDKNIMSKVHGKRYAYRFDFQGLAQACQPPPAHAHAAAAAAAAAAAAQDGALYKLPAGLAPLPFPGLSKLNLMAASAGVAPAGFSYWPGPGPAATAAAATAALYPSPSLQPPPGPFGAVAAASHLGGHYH
In short: (§1)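 Binding signal is each hexamer's read frequency for a factor divided by its frequency in the tag-only sample. The factors were GST-fused human transcription factors from yeast, captured on glutathione beads, DNA-barcoded and pooled with that sample. Pools were incubated with 200 nmole of a random double-stranded 16-mer DNA library in Tris/NaCl/DTT/glycerol buffer at room temperature for 30 min, then washed, crosslinked with 0.1% formaldehyde, proximity-ligated with BsaI/T4 ligase (1 h, 37 °C), PCR-amplified and sequenced on an Illumina NextSeq500.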

[2] = target: ETV5 (Homo sapiens, UniProt P41161 1-510); settings: protein: recombinant; tags: N-terminal GST; dsDNA, one strand shown
In short: as §1

[3] = target: HSF1 (Homo sapiens, UniProt Q00613 1-529); settings: protein: recombinant; tags: N-terminal GST; chain copies: 3; dsDNA, one strand shown
In short: as §1

[4] = target: T2, SPIC (Homo sapiens, UniProt Q8N5J4 1-248); settings: protein: recombinant; tags: N-terminal GST; dsDNA, one strand shown
T2 sequence: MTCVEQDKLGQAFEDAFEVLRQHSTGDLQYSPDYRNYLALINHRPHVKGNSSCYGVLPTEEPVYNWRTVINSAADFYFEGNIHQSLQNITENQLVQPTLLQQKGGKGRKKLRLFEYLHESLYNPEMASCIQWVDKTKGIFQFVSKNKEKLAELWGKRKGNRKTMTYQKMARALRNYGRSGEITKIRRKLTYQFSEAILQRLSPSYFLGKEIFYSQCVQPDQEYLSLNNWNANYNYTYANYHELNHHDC
In short: as §1

[5] = target: ELF4 (Homo sapiens, UniProt Q99607 1-663); settings: protein: recombinant; tags: N-terminal GST; dsDNA, one strand shown
In short: as §1

[6] = target: T3, ELK4 (Homo sapiens, UniProt P28324-2 1-405); settings: protein: recombinant; tags: N-terminal GST; dsDNA, one strand shown
T3 sequence: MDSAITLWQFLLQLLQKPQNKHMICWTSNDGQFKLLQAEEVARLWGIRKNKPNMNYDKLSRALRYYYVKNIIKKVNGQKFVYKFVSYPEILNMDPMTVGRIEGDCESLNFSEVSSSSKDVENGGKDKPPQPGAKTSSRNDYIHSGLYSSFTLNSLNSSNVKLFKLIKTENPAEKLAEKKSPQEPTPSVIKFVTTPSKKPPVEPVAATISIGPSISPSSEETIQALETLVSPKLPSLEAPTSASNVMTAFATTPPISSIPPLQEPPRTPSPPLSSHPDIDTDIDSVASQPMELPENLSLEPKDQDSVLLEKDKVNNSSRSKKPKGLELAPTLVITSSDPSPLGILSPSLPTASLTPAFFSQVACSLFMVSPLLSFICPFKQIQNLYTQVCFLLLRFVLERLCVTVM
In short: as §1

[7] = target: T4, ETV2 (Homo sapiens, UniProt O00321 1-342); settings: protein: recombinant; tags: N-terminal GST; dsDNA, one strand shown
T4 sequence: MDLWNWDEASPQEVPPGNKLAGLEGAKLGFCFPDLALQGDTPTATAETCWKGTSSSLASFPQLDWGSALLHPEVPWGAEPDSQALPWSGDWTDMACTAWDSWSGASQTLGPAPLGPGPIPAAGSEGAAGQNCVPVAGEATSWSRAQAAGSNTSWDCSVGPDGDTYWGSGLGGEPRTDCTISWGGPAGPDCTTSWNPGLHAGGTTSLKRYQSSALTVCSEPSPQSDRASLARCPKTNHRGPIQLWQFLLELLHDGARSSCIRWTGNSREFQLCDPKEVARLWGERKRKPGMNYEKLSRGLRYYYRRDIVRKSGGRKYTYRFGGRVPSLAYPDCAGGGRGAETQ
In short: as §1

[8] = target: T5, ELF3 (Homo sapiens, UniProt P78545 1-371); settings: protein: recombinant; tags: N-terminal GST; dsDNA, one strand shown
T5 sequence: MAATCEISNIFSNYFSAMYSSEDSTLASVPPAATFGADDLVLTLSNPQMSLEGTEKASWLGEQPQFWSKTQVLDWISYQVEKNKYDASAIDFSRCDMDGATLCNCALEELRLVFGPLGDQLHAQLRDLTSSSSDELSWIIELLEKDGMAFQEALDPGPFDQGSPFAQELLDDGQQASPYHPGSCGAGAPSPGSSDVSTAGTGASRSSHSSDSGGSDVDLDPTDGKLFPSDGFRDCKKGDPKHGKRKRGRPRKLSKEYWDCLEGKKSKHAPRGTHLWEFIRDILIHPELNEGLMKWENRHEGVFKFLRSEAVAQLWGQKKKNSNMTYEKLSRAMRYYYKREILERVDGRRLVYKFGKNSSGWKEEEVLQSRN
In short: as §1

[9] = target: CRX (Homo sapiens, UniProt O43186 1-299); settings: protein: recombinant; tags: N-terminal GST; dsDNA, one strand shown
In short: as §1

[10] = target: ETV1 (Homo sapiens, UniProt P50549 1-477); settings: protein: recombinant; tags: N-terminal GST; dsDNA, one strand shown
In short: as §1

[11] = target: T6, ERF (Homo sapiens, UniProt P50548 1-548); settings: protein: recombinant; tags: N-terminal GST; dsDNA, one strand shown
T6 sequence: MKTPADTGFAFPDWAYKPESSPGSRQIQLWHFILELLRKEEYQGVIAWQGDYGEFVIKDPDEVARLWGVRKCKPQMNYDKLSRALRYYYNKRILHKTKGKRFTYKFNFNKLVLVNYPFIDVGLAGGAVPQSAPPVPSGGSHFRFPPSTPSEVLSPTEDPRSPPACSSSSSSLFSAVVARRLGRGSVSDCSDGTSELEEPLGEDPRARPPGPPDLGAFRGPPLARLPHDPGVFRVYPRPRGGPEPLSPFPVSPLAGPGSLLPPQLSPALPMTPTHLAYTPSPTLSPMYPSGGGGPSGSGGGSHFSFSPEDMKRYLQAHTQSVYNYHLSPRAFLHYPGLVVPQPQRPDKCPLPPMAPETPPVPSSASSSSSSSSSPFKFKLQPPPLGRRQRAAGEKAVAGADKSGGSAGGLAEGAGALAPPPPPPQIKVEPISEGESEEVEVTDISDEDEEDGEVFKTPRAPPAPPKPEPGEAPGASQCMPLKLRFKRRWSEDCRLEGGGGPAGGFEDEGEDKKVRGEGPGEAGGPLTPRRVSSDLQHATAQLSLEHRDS
In short: as §1

[12] = target: T7, ETV3L (Homo sapiens, UniProt Q6ZN32 1-361); settings: protein: recombinant; tags: N-terminal GST; dsDNA, one strand shown
T7 sequence: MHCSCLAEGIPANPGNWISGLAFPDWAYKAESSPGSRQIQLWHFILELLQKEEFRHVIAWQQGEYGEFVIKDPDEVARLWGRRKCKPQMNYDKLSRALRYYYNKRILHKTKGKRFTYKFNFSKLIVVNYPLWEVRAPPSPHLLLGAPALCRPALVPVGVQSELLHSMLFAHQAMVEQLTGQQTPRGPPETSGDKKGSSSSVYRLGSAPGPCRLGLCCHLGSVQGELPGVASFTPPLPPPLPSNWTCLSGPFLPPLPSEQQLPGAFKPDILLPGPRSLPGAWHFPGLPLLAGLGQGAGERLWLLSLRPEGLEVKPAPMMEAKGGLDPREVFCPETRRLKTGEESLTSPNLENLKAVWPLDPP
In short: as §1

[13] = target: T8, ETS2 (Homo sapiens, UniProt P15036 1-469); settings: protein: recombinant; tags: N-terminal GST; dsDNA, one strand shown
T8 sequence: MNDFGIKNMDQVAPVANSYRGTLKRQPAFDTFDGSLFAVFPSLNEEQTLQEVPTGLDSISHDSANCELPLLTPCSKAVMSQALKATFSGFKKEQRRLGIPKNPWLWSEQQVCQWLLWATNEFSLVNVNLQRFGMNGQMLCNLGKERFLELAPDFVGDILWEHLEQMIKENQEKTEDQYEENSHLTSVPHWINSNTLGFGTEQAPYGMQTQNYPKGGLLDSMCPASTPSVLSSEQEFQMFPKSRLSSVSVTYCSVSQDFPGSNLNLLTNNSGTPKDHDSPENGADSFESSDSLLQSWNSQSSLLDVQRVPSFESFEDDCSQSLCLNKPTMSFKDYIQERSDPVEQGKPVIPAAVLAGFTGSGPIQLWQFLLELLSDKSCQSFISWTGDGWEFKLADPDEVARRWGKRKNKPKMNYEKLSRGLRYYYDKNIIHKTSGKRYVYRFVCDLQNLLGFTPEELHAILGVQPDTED
In short: as §1

[14] = target: T9, SPDEF (Homo sapiens, UniProt O95238 1-335); settings: protein: recombinant; tags: N-terminal GST; dsDNA, one strand shown
T9 sequence: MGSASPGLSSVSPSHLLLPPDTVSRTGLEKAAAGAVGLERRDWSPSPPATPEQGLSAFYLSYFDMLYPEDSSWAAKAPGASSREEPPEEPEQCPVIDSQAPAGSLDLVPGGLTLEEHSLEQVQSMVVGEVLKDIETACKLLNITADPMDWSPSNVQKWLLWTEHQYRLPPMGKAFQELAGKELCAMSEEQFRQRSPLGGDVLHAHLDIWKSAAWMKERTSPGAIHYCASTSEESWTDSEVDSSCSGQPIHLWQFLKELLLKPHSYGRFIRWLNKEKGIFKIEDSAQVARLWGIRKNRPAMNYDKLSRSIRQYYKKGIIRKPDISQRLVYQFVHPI
In short: as §1

[15] = target: T10, ETV7 (Homo sapiens, UniProt Q9Y603 1-341); settings: protein: recombinant; tags: N-terminal GST; dsDNA, one strand shown
T10 sequence: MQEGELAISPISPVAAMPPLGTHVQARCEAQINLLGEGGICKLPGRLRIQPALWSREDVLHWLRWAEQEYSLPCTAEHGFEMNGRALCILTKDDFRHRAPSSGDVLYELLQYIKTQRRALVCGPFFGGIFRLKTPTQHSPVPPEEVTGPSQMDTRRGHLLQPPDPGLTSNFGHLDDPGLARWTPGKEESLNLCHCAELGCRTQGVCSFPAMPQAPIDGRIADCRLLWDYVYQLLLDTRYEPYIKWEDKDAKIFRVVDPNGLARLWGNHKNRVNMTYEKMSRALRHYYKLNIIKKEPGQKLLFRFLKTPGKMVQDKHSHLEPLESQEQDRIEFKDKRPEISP
In short: as §1

[16] = target: T11, ELF5 (Homo sapiens, UniProt Q9UKW6-2 1-255); settings: protein: recombinant; tags: N-terminal GST; dsDNA, one strand shown
T11 sequence: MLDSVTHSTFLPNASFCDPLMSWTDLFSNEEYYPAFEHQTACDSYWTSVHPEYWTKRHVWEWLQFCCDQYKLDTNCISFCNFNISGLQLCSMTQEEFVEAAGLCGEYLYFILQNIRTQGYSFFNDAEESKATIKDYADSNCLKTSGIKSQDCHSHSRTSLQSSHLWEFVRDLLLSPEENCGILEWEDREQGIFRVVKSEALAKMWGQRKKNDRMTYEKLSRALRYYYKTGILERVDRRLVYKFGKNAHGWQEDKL
In short: as §1

[17] = target: T12, ETV3 (Homo sapiens, UniProt P41162-2 1-143); settings: protein: recombinant; tags: N-terminal GST; dsDNA, one strand shown
T12 sequence: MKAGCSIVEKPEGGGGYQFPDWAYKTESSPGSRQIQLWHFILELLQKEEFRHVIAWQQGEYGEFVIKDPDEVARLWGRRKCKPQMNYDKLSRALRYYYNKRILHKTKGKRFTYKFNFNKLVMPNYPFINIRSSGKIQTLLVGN
In short: as §1

[18] = target: ETV6 (Homo sapiens, UniProt P41212 1-452); settings: protein: recombinant; tags: N-terminal GST; dsDNA, one strand shown
In short: as §1

Sequence of CRX (O43186 whole entry): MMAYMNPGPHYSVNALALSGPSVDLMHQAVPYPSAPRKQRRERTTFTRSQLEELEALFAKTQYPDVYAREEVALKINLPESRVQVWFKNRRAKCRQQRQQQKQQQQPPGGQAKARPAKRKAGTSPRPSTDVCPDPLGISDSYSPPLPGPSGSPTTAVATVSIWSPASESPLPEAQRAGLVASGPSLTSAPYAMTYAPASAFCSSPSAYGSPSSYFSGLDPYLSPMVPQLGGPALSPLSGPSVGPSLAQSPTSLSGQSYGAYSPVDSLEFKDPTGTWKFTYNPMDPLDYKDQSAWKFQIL
Sequence of HSF1 (Q00613 whole entry): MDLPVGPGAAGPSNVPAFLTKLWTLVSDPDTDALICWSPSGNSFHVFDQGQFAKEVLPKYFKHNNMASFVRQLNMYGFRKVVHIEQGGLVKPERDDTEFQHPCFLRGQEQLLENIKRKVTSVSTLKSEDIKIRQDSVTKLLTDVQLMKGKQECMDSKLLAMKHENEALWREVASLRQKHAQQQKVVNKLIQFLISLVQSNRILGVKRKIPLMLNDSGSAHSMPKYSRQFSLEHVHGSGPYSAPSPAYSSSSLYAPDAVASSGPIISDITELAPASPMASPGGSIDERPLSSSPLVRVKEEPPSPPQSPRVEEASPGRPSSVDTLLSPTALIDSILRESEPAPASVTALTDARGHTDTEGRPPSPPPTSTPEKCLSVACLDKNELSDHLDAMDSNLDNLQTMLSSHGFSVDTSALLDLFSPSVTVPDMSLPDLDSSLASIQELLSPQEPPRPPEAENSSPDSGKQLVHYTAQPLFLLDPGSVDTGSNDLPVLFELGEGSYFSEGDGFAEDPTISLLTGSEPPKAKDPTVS
Sequence of ETV1 (P50549 whole entry): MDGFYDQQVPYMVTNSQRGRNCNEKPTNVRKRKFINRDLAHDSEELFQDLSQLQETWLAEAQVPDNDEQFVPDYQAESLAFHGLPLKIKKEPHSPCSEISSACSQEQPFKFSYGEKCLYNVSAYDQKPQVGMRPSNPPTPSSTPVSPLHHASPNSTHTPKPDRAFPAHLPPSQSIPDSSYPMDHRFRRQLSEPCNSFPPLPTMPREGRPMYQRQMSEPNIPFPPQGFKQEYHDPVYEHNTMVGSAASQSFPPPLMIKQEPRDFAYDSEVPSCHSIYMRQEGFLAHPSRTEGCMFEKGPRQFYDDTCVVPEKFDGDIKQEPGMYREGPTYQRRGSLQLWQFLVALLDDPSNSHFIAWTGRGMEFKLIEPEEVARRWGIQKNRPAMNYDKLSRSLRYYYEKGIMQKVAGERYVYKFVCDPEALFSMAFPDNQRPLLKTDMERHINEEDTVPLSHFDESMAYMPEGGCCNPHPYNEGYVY
Sequence of ELF4 (Q99607 whole entry): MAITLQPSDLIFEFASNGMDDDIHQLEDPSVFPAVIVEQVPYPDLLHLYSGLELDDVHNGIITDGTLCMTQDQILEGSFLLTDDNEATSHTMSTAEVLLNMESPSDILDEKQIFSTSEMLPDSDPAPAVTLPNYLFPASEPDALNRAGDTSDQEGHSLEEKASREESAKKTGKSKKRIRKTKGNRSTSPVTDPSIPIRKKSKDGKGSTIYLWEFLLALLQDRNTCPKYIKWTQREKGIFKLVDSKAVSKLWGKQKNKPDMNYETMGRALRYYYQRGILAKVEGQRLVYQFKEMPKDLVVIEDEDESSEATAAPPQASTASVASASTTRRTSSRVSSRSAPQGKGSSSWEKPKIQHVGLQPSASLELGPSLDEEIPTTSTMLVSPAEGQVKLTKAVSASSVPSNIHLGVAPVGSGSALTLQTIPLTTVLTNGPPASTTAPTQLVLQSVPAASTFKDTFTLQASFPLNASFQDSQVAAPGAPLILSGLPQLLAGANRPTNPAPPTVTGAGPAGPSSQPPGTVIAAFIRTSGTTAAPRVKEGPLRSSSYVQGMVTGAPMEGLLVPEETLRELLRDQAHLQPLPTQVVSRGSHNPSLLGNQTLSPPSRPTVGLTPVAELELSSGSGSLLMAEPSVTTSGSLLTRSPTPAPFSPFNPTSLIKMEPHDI
Sequence of ETV6 (P41212 whole entry): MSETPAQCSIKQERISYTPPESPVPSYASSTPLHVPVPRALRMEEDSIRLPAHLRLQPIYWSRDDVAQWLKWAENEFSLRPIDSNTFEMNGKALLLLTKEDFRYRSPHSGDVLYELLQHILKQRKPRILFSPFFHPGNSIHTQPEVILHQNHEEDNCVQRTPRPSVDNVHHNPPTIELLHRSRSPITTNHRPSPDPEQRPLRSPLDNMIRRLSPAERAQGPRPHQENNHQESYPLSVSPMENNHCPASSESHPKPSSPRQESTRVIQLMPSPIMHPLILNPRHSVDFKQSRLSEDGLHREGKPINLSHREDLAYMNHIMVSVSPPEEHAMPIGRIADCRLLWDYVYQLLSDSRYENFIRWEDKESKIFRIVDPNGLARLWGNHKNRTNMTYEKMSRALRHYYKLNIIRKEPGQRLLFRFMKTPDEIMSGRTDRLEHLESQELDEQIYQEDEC
Sequence of ETV5 (P41161 whole entry): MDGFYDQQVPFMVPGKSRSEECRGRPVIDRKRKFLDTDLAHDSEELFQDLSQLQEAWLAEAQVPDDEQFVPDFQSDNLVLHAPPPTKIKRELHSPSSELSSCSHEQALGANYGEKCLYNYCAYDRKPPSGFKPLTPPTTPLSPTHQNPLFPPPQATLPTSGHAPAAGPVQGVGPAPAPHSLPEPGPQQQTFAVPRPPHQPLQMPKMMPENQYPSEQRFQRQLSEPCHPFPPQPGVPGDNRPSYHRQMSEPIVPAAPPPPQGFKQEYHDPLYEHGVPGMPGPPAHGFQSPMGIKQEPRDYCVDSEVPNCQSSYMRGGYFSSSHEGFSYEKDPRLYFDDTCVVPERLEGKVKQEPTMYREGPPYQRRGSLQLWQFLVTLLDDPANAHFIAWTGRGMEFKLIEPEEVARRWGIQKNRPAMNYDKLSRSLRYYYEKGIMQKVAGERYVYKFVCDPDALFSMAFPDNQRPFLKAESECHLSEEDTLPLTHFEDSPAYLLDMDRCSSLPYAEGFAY

## AATGAT
[1]
  binding signal: 1.18 fold enrichment (6-mer frequency, TF over GST control)
[2]
  binding signal: 1.14 fold enrichment (6-mer frequency, TF over GST control)
[3]
  binding signal: 1.25 fold enrichment (6-mer frequency, TF over GST control)
[4]
  binding signal: 1.1 fold enrichment (6-mer frequency, TF over GST control)
[5]
  binding signal: 1.17 fold enrichment (6-mer frequency, TF over GST control)
[6]
  binding signal: 1.25 fold enrichment (6-mer frequency, TF over GST control)
[7]
  binding signal: 1.21 fold enrichment (6-mer frequency, TF over GST control)
[8]
  binding signal: 1.17 fold enrichment (6-mer frequency, TF over GST control)
[9]
  binding signal: 1.37 fold enrichment (6-mer frequency, TF over GST control)
[10]
  binding signal: 1.07 fold enrichment (6-mer frequency, TF over GST control)
[11]
  binding signal: 1.18 fold enrichment (6-mer frequency, TF over GST control)
[12]
  binding signal: 1.24 fold enrichment (6-mer frequency, TF over GST control)
[13]
  binding signal: 1.12 fold enrichment (6-mer frequency, TF over GST control)
[14]
  binding signal: 1.13 fold enrichment (6-mer frequency, TF over GST control)
[15]
  binding signal: 1.2 fold enrichment (6-mer frequency, TF over GST control)
[16]
  binding signal: 1.06 fold enrichment (6-mer frequency, TF over GST control)
[17]
  binding signal: 1.21 fold enrichment (6-mer frequency, TF over GST control)
[18]
  binding signal: 1.24 fold enrichment (6-mer frequency, TF over GST control)
